{"source": "PubChem BioAssay (Tox21)", "note": "Results filed as inconclusive are left out. A call without a number means that no potency is given here. Activity calls are given as the source filed them. Calls follow the shape of the dose curve; as a rule, active = well fitted cell-killing curve with a large enough effect in the repeat runs; inconclusive = weak or mixed curves, or effect the other way; inactive = flat fitted curve, though single readings scatter. Potency is read from the fitted curve at half-maximal effect."}
{"experiment": "Nuclear factor erythroid 2-related factor 2/antioxidant responsive element (Nrf2/ARE) small molecule agonists: qHTS cell viability counter screen in human keratinocytes (AID 1919968); also: nearly all actives have a fitted effect of over 55% in size", "settings": "KeratinoSens HaCaT ARE cells viability, CellTiter-Fluor, 24 h; series mostly up to 92.4 µM", "description": "U.S. Tox21 Program National Center for Advancing Translational Sciences [NCATS] Division of Preclinical Innovation [DPI] U.S. Environmental Protection Agency [EPA] National Institutes of Environmental Health Sciences [NIEHS] National Toxicology Program [NTP] U.S. Food and Drug Administration [FDA] Tox21 Assay Overview: Oxidative stress has been implicated in the pathogenesis of a variety of diseases ranging from cancer to neurodegeneration. The antioxidant response element (ARE) signaling pathway plays an important role in the amelioration of oxidative stress. The KeratinoSens (Givaudan, Switzerland) is an in vitro test method which quantifies luciferase induction as a measure of activation of Keap1-Nrf2-antioxidationt/electrophile response element (ARE) dependant pathway in HaCaT human keratinocytes stably transfected with a selectable plasmid. The KeratinoSens assay is a cell-based assay with a reporter cell line to detect potential skin sensitizers by their ability to induce the Nrf2/ARE-response. The activation of the report gene under culture conditions can be detected by ONE-Glo Luciferase Assay System (Promega, Madison, WI). This cell line has been used to screen the Tox21 10K compound library to identify agonists that induce oxidative stress. The cytotoxicity of the Tox21 compound library against the KS-ARE cell line was tested in parallel by measuring the cell viability using CellTiter- Fluor assay system (Promega, Madison, WI) in the same wells.\nTox21 Assay Protocol Summary: HaCaT derived cell line KeratinoSens were dispensed at 1,500 cells/5uL/well in 1536-well white wall/solid bottom plates using a Multidrop Combi (ThermoFisher Scientific, Waltham, MA) dispenser. After the assay plates were incubated at 37 C/5% CO2 for 5 h, 23 nL of compounds dissolved in DMSO, positive controls or DMSO only was transferred to the assay plate by a pintool workstation (Kalypsys, San Diego, CA). The plates were incubated at 37 C/5% CO2 for 23 h, followed by addition of 1uL/well of CellTiter-Fluor reagent into the assay plates using a Flying Reagent Dispenser (Aurora Discovery, San Diego, CA) for cell viability readout that measures cytotoxicity. After 1 h incubation at 37 C/5% CO2 the fluorescence intensity was measured using a ViewLux (PerkinElmer, Shelton, CT) plate reader."}
{"smiles": "COC(=O)OC", "Potency": "inactive"}
{"smiles": "[O-][n+]1ccc(Cl)cc1", "Potency": "inactive"}
{"smiles": "O=C(c1ccc(Cl)cc1)c1ccc(Cl)cc1", "Potency": "inactive"}
{"smiles": "Cc1cccc(S(=O)(=O)O)c1C", "Potency": "inactive"}
{"smiles": "CCCCOCCOCCOC(=O)CCCCC(=O)OCCOCCOCCCC", "Potency": "inactive"}
{"smiles": "Cc1nc2ccccc2s1", "Potency": "inactive"}
{"smiles": "COC(c1ccccc1)(c1ccccc1)[C@H](Oc1nc(C)cc(C)n1)C(=O)O", "Potency": "inactive"}
{"smiles": "CCOc1ccccc1C(N)=O", "Potency": "inactive"}
{"smiles": "CCN1CCc2nc(N)oc2CC1", "Potency": "inactive"}
{"smiles": "COc1ccc(C(=O)c2cccc(O)c2)c(OC)c1", "Potency": "inactive"}
{"smiles": "CCCCOC(=O)CCS", "Potency": "inactive"}
{"smiles": "ClCCCl", "Potency": "inactive"}
{"smiles": "CN(C)c1ccc2nc3ccc(=[N+](C)C)cc-3sc2c1", "Potency": "54.5 µM (active)"}
{"smiles": "O=C(O)c1ccco1", "Potency": "inactive"}
{"smiles": "O=S(=O)(O)CCN1CCN(CCO)CC1", "Potency": "inactive"}
{"smiles": "CCC(C)SSC(C)CC", "note": "(stereo not given)", "Potency": "inactive"}
{"smiles": "CCCc1c2oc(C(=O)O)cc(=O)c2cc2c(=O)cc(C(=O)O)n(CC)c12", "Potency": "inactive"}
{"smiles": "CC(C)CC(=O)O", "Potency": "inactive"}
{"smiles": "O=C(O)c1ccccc1S", "Potency": "inactive"}
{"smiles": "Nc1ccc2c(S(=O)(=O)O)cccc2c1S(=O)(=O)O", "Potency": "inactive"}
{"smiles": "CCN(CC)CCNC(=O)c1ccc(N)cc1", "Potency": "inactive"}
{"smiles": "NC(=O)Cc1cccc2ccccc12", "Potency": "inactive"}
{"smiles": "NCC1CCCC(CN)C1", "note": "(stereo not given)", "Potency": "inactive"}
{"smiles": "CC(=O)c1sc(C)nc1C", "Potency": "inactive"}
{"smiles": "C=C(C)[C@@H]1CC[C@@H](C)C[C@@H]1O", "Potency": "inactive"}
{"smiles": "CN(C)/N=N/c1nc[nH]c1C(N)=O", "Potency": "inactive"}
{"smiles": "O=C(Cl)c1ccccc1[N+](=O)[O-]", "Potency": "inactive"}
{"smiles": "CCCCCCN", "Potency": "inactive"}
{"smiles": "CC(C)(c1ccc(O)cc1)c1ccc(O)cc1", "Potency": "inactive"}
{"smiles": "CCC(=O)OC", "Potency": "inactive"}
{"smiles": "CC[C@H](c1ccc(O)cc1)[C@@H](CC)c1ccc(O)cc1", "Potency": "54.5 µM (active)"}
{"smiles": "CSc1ccc(C(=O)c2[nH]c(=O)[nH]c2C)cc1", "Potency": "inactive"}
{"smiles": "C=CCS(=O)(=O)O", "Potency": "inactive"}
{"smiles": "CCC(=O)OC(C)c1ccccc1", "note": "(stereo not given)", "Potency": "inactive"}
{"smiles": "CN(CC1(C)CCCO1)S(=O)(=O)c1ccc(Cl)c(S(N)(=O)=O)c1", "note": "(stereo not given)", "Potency": "inactive"}
{"smiles": "CCCCCCCCO[C@@H]1O[C@H](CO)[C@@H](O)[C@H](O)[C@H]1O", "Potency": "inactive"}
{"smiles": "Cc1ccc(C)o1", "Potency": "inactive"}
{"smiles": "OCCN1CCN(CCCN2c3ccccc3C=Cc3ccccc32)CC1", "Potency": "inactive"}
{"smiles": "O=c1[nH]cnc2[nH]ncc12", "Potency": "inactive"}
{"smiles": "O=C(O)c1cc(N=Nc2ccc(S(=O)(=O)Nc3ccccn3)cc2)ccc1O", "Potency": "inactive"}
